# Assay results reported in PubChem BioAssay.
# The source made the active and inactive calls. Unless noted, how the calls were made is not given here.
# Columns and labels:
# [1] = compound effects on lung adenocarcinoma cell viability – A549, calcein-AM fluorescence, 48 h, basal, profiling panel (AID 1162); conditions: higher = more signal; further: test concentration not given here
# [2] = compound effects on differentiated 3T3-L1 adipocyte viability – cell-based, 3T3-L1 adipocytes, calcein-AM fluorescence, 48 h, basal, profiling panel (AID 1163); conditions: 3T3-L1 adipocytes viability, higher = more signal; further: test concentration not given here
# [3] = compound effects on hepatocellular carcinoma cell viability – HepG2, calcein-AM fluorescence, 48 h, basal, profiling panel (AID 1164); conditions: higher = more signal; further: test concentration not given here
# [4] = compound effects on multiple myeloma cell viability – MM1S, calcein-AM fluorescence, 48 h, basal, profiling panel (AID 1165); conditions: higher = more signal; further: test concentration not given here
# [5] = calcein-AM signal in unstimulated myeloma cells – cell-based, calcein-AM fluorescence, 48 h, PK04 Diversity Set, profiling panel (AID 1166); conditions: RPMI8226 myeloma viability, higher = more signal;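 further: cells grown under basal conditions without added stimulus; test concentration not given here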
# [6] = JC-1 mitochondrial signal, unstimulated HepG2 cells – cell-based, JC-1 fluorescence, 24 h, 100 nL compound, profiling panel (AID 1167); conditions: HepG2 mitochondrial potential, higher = more signal; further: test concentration not given here
# [7] = JC-1 mitochondrial signal, unstimulated adipocytes – cell-based, JC-1 fluorescence, 3T3-L1 adipocytes, 24 h, 100 nL compound, profiling panel (AID 1168); conditions: JC-1 mitochondrial fluorescence, higher = more signal, called active from +8 up or from −8 down; further: test concentration not given here
# [8] = JC-1 mitochondrial signal, unstimulated myeloma cells – cell-based, JC-1 fluorescence, RPMI8226, 24 h, 100 nL compound, profiling panel (AID 1169); conditions: JC-1 mitochondrial potential fluorescence, higher = more signal; further: test concentration not given here
# [9] = JC-1 mitochondrial signal, unstimulated MM1S myeloma – cell-based, JC-1 fluorescence, 24 h, 100 nL compound, profiling panel (AID 1170); conditions: MM1S mitochondrial potential, higher = more signal; further: test concentration not given here
# [10] = resazurin metabolic signal in A549 cells – cell-based, resazurin fluorescence, 24 h, PK04 Diversity Set, profiling panel (AID 1171); conditions: A549 viability, higher = more signal, called active from +8 up or from −8 down; further: test concentration not given here
# [11] = resazurin metabolic signal in HepG2 cells – cell-based, resazurin fluorescence, 24 h, PK04 Diversity Set, profiling panel (AID 1172); conditions: HepG2 viability, higher = more signal; further: test concentration not given here
# [12] = budding yeast growth changes without added modifier – OD600, strain BY4716, 24 h, basal condition, primary screen (AID 1173); conditions: S. cerevisiae BY4716 growth, OD600, 24 h; higher = more signal, called active from +8 up or from −8 down
# [13] = viability profiling in MM1S myeloma cells – cell-based, resazurin fluorescence, basal, 24 h, PK04 Diversity Set, profiling panel (AID 1174); conditions: higher = more signal, called active from +8 up or from −8 down; further: test concentration not given here
# [14] = target: Dihydroorotate dehydrogenase (quinone), mitochondrial (Plasmodium falciparum (isolate 3D7)) (UniProt Q08210); test: inhibition of P. falciparum DHODH – biochemical, C-terminal His tag, absorbance 600 nm, primary screen (AID 1175); conditions: PfDHODH enzyme, DCIP absorbance 600 nm; higher = more signal, called active from +8 up or from −8 down;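 further: recombinant parasite enzyme with a five histidine tag at its C terminus; test concentration not given here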
# [15] = inhibition of PAO1 biofilm formation – strain PAO1, LB-PBS medium, absorbance 600 nm, primary screen (AID 1176); further: test concentration not given here; conditions: P. aeruginosa PAO1 growth/biofilm, A600, 12 h; higher = more signal
# [16] = growth modulation of vineyard yeast isolate – strain RM11-1a, OD600, basal, 24 h, primary screen (AID 1177);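 further: cultures grown under basal conditions with no added stressor; test concentration not given here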; conditions: S. cerevisiae RM11-1a growth, OD600, 24 h; higher = more signal, called active from +8 up or from −8 down
# [17] = growth of efflux-deficient E. coli DRC39 – strain DRC39, OD650, 24 h, E. coli filamentation inducers, primary screen (AID 1178);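 further: growth measured as culture turbidity by optical density at 650 nm; test concentration not given here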; conditions: E. coli DRC39 acrAB, higher = more signal, called active from +8 up or from −8 down
# [18] = growth of efflux-deficient E. coli DRC39 – strain DRC39, OD650, 48 h, E. coli filamentation inducers, primary screen (AID 1179);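 further: screen aims at cell division blockers that make cells filament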; conditions: E. coli DRC39 delta-acrAB growth, higher = more signal, called active from +8 up or from −8 down
# [19] = viability profiling in RPMI8226 myeloma cells – cell-based, resazurin fluorescence, basal, 24 h, PK04 Diversity Set, profiling panel (AID 1180); conditions: higher = more signal;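 further: RPMI8826 multiple myeloma cell line at 5000 cells per well; test concentration not given here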
# [20] = target: E3 ubiquitin-protein ligase XIAP (Homo sapiens) (UniProt P98170); test: small molecules binding XIAP protein – biophysical, small-molecule microarray, fluorescence 635 nm, primary screen (AID 1181); conditions: higher = more signal;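 further: score merges 667 nm emission and signal to noise over triplicate slides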
# Chain of E3 ubiquitin-protein ligase XIAP (Homo sapiens) (P98170 whole entry, looked up): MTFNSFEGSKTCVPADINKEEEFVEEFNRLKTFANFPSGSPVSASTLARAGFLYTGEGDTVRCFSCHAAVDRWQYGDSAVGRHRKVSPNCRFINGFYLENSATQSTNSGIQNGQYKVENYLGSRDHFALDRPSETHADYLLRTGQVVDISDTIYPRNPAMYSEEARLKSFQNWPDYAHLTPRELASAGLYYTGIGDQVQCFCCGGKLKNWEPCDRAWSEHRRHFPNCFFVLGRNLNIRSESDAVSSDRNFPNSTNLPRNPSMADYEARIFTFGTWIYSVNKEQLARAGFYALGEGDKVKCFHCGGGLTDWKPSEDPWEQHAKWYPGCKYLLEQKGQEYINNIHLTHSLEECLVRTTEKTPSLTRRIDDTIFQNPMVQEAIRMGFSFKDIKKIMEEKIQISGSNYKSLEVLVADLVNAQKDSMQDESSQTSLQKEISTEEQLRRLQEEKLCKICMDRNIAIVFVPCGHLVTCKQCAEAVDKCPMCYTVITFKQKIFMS
# Chain of Dihydroorotate dehydrogenase (quinone), mitochondrial (Plasmodium falciparum (isolate 3D7)) (Q08210 whole entry, looked up): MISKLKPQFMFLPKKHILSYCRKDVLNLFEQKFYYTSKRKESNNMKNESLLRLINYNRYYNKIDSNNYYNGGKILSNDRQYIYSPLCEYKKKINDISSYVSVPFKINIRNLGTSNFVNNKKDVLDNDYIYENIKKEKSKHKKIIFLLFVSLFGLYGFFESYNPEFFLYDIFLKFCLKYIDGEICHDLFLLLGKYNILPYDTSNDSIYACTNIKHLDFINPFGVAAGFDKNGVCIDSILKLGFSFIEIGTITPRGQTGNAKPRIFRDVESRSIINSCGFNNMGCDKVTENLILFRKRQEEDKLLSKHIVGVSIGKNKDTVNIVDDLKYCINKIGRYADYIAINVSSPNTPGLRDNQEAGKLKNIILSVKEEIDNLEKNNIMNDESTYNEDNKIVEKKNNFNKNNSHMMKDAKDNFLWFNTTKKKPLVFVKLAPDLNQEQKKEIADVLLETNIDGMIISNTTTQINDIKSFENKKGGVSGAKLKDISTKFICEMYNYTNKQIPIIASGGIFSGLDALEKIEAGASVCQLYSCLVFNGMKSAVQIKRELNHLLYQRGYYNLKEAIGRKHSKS
structure (smiles),measurement,setting,value
COc1ccccc1CN1C(=O)c2ccccc2[C@@H](C(=O)NCCCN(C)C)[C@@H]1c1ccc(CO)cc1,z-score,[1],1.29
same,z-score,[2],0.608
same,z-score,[3],1.07
same,z-score,[4],0.376
same,z-score,[5],0.0552
same,z-score,[6],3.31
same,z-score,[7],0.629 (inactive)
same,z-score,[8],0.262
same,z-score,[9],0.325
same,z-score,[10],0.997 (inactive)
same,z-score,[11],0.619
same,z-score,[12],-1.37 (inactive)
same,z-score,[13],1.22 (inactive)
same,composite z-score,[14],0.0824 (inactive)
same,z-score,[15],0.292 (inactive)
same,z-score,[16],-0.942 (inactive)
same,z-score,[17],0.65 (inactive)
same,z-score,[18],1.37 (inactive)
same,z-score,[19],1.09
same,composite z-score,[20],-0.0426
C=C(C(=O)CC[C@@H](OC(C)=O)c1cccc(OCCO)c1)C(C)C,z-score,[1],-0.351
same,z-score,[2],0.0938
same,z-score,[3],-0.351
same,z-score,[4],-1.54
same,z-score,[5],-0.0608
same,z-score,[6],-1.55
same,z-score,[7],0.216 (inactive)
same,z-score,[8],0.592
same,z-score,[9],0.484
same,z-score,[10],-0.326 (inactive)
same,z-score,[11],-1.1
same,z-score,[12],-1.03 (inactive)
same,z-score,[13],-0.353 (inactive)
same,composite z-score,[14],-0.842 (inactive)
same,z-score,[15],0.26 (inactive)
same,z-score,[16],1.11 (inactive)
same,z-score,[17],-1.29 (inactive)
same,z-score,[18],-1.06 (inactive)
same,z-score,[19],0.173
same,composite z-score,[20],0.686
O=C1OCCC/C=C\[C@H]2OC34C=CCN(Cc5ccccc5)C(=O)[C@H]3N(CCCCCO)C(=O)[C@@H]4C12 (stereo not given in full),z-score,[1],0.379
same,z-score,[2],0.65
same,z-score,[3],0.414
same,z-score,[4],1.03
same,z-score,[5],-0.42
same,z-score,[6],-0.0205
same,z-score,[7],-0.0419 (inactive)
same,z-score,[8],0.803
same,z-score,[9],-0.322
same,z-score,[10],1.37 (inactive)
same,z-score,[11],0.804
same,z-score,[12],-1.08 (inactive)
same,z-score,[13],1.24 (inactive)
same,composite z-score,[14],-0.279 (inactive)
same,z-score,[15],-0.099 (inactive)
same,z-score,[16],-0.581 (inactive)
same,z-score,[17],0.691 (inactive)
same,z-score,[18],0.775 (inactive)
same,z-score,[19],1.16
same,composite z-score,[20],-0.157
COc1ccc([Si](C)(C)[C@@H]2[C@@H](CCO)O[C@]3(C(=O)N(Cc4ccccc4)c4ccc(N5C(=O)c6ccccc6Oc6ccccc65)cc43)[C@H]2C)cc1,z-score,[1],-1.47
same,z-score,[2],-0.0095
same,z-score,[3],-1.96
same,z-score,[4],-1.77
same,z-score,[5],-2.66
same,z-score,[6],-0.871
same,z-score,[7],-0.735 (inactive)
same,z-score,[8],-0.848
same,z-score,[9],-1.36
same,z-score,[10],-1.07 (inactive)
same,z-score,[11],1.09
same,z-score,[12],1.84 (inactive)
same,z-score,[13],-1.3 (inactive)
same,composite z-score,[14],-0.641 (inactive)
same,z-score,[15],0.225 (inactive)
same,z-score,[16],3.88 (inactive)
same,z-score,[17],0.727 (inactive)
same,z-score,[18],0.435 (inactive)
same,z-score,[19],-1.81
same,composite z-score,[20],-0.157
COCCOC(=O)N1C(=O)[C@@]2(c3cc(C#Cc4ccc(OC)cc4)ccc31)[C@H](C(=O)Nc1nc3ccccc3s1)[C@H]1C(=O)O[C@H](c3ccccc3)[C@H](c3ccccc3)N1[C@@H]2c1ccccc1OCCO,z-score,[1],-0.49
same,z-score,[2],1.31
same,z-score,[3],0.195
same,z-score,[4],-1.35
same,z-score,[5],-0.213
same,z-score,[6],-2.46
same,z-score,[7],3.66 (inactive)
same,z-score,[8],-0.678
same,z-score,[9],-0.881
same,z-score,[10],0.027 (inactive)
same,z-score,[11],1.17
same,z-score,[12],0.86 (inactive)
same,z-score,[13],1.34 (inactive)
same,composite z-score,[14],-0.882 (inactive)
same,z-score,[15],1.89 (inactive)
same,z-score,[16],0.972 (inactive)
same,z-score,[17],0.285 (inactive)
same,z-score,[18],0.376 (inactive)
same,z-score,[19],1.85
same,composite z-score,[20],-0.221
COCCOC(=O)N1C(=O)[C@@]2(c3ccccc31)[C@H](C(=O)N1CCCCCCC1)[C@H]1C(=O)O[C@H](c3ccccc3)[C@H](c3ccccc3)N1[C@@H]2c1ccc(O)cc1,z-score,[1],0.452
same,z-score,[2],0.688
same,z-score,[3],1.11
same,z-score,[4],-0.233
same,z-score,[5],-1.54
same,z-score,[6],-0.229
same,z-score,[7],1.45 (inactive)
same,z-score,[8],-0.564
same,z-score,[9],-0.21
same,z-score,[10],0.17 (inactive)
same,z-score,[11],0.226
same,z-score,[12],-0.975 (inactive)
same,z-score,[13],-1.51 (inactive)
same,composite z-score,[14],-0.862 (inactive)
same,z-score,[15],1.32 (inactive)
same,z-score,[16],-0.145 (inactive)
same,z-score,[17],-0.0831 (inactive)
same,z-score,[18],-0.303 (inactive)
same,z-score,[19],-1.03
same,composite z-score,[20],0.782
O=C1O[C@@H](c2ccccc2)[C@@H](c2ccccc2)N2[C@@H](c3ccc(OCCO)cc3)[C@]3(C(=O)Nc4ccc(C#CCCO)cc43)[C@@H](C(=O)Nc3nc4ccccc4s3)[C@H]12,z-score,[1],0.0652
same,z-score,[2],0.794
same,z-score,[3],-0.354
same,z-score,[4],-0.267
same,z-score,[5],-0.0767
same,z-score,[6],-3.09
same,z-score,[7],1.57 (inactive)
same,z-score,[8],-1.06
same,z-score,[9],-1.49
same,z-score,[10],1.58 (inactive)
same,z-score,[11],1.44
same,z-score,[12],0.799 (inactive)
same,z-score,[13],1 (inactive)
same,composite z-score,[14],-0.812 (inactive)
same,z-score,[15],0.89 (inactive)
same,z-score,[16],0.25 (inactive)
same,z-score,[17],0.042 (inactive)
same,z-score,[18],-0.366 (inactive)
same,z-score,[19],1.51
same,composite z-score,[20],0.0225
COCCOC(=O)N1C(=O)[C@@]2(c3cc(C#CCCO)ccc31)[C@H](C(=O)N1CCN(c3ncccn3)CC1)[C@H]1C(=O)O[C@H](c3ccccc3)[C@H](c3ccccc3)N1[C@@H]2c1ccc(O)cc1,z-score,[1],1.61
same,z-score,[2],0.222
same,z-score,[3],1.54
same,z-score,[4],0.14
same,z-score,[5],0.0881
same,z-score,[6],-0.141
same,z-score,[7],0.339 (inactive)
same,z-score,[8],-0.614
same,z-score,[9],-1.07
same,z-score,[10],0.249 (inactive)
same,z-score,[11],-0.335
same,z-score,[12],-0.142 (inactive)
same,z-score,[13],0.359 (inactive)
same,composite z-score,[14],-1.22 (inactive)
same,z-score,[15],1.85 (inactive)
same,z-score,[16],0.135 (inactive)
same,z-score,[17],0.947 (inactive)
same,z-score,[18],1.6 (inactive)
same,z-score,[19],0.818
same,composite z-score,[20],-0.031
COCCCNC(=O)[C@@H]1c2ccccc2C(=O)N(Cc2cc(C(F)(F)F)cc(C(F)(F)F)c2)[C@H]1c1ccc(CO)cc1,z-score,[1],0.301
same,z-score,[2],-0.458
same,z-score,[3],0.519
same,z-score,[4],0.514
same,z-score,[5],-1.74
same,z-score,[6],0.983
same,z-score,[7],0.385 (inactive)
same,z-score,[8],-0.992
same,z-score,[9],0.636
same,z-score,[10],-0.266 (inactive)
same,z-score,[11],-0.249
same,z-score,[12],-0.65 (inactive)
same,z-score,[13],-0.0193 (inactive)
same,composite z-score,[14],0.721 (inactive)
same,z-score,[15],0.196 (inactive)
same,z-score,[16],-0.432 (inactive)
same,z-score,[17],0.153 (inactive)
same,z-score,[18],0.304 (inactive)
same,z-score,[19],0.431
same,composite z-score,[20],0.0871
